# Most compounds without a hit are left out; they make up all but 4.7% or so of the library.
# D1 PAM – Potentiators of Human D1 Dopamine Receptor: qHTS; D(1A) dopamine receptor (Homo sapiens), P21728; HEK293 TREx D1 cells, calcium flux, dopamine EC20 potentiation; potentiation, % at 10 µM; 360,000 compounds, 0.036% hits; in the data active = potentiation above about 30%; note: 0% is about no effect
# Target sequence (P21728 whole entry, looked up): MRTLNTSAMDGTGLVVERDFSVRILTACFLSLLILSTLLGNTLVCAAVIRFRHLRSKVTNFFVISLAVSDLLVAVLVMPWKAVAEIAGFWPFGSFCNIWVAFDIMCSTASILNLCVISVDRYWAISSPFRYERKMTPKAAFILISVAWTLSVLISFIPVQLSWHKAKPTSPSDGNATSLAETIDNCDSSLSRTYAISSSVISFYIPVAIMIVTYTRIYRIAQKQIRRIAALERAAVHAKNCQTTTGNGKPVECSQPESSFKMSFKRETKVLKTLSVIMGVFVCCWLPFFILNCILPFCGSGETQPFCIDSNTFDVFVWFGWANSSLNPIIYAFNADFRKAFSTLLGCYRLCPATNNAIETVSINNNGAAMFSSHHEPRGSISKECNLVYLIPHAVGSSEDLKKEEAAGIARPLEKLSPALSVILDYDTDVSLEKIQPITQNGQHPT
# D1 antag – Antagonist of Human D 1 Dopamine Receptor: qHTS; D(1A) dopamine receptor (Homo sapiens), P21728; HEK293 TREx D1 cells, calcium flux, dopamine EC80; stronger effect = lower value; activity change, negative = inhibition, % at 10 µM; 360,000 compounds, 3.2% hits; AID 504652, 2011; in the data active = activity change below about -30%; note: % is set by controls: 0 for no effect and ±100 for the full control effect
#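 Calcium flux readout: force-coupled, inducible Hek293 Trex D1 line, cells induced overnight at 30 C with tetracycline, dye-loaded 30–90 min at RT. Antagonism scored against EC80 dopamine challenge given 180 s after compound.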
# TRHR agonist – qHTS for Small Molecule Agonists and Allosteric Enhancers of Human TRH Receptor: Primary Screen for Agonists; 360,000 compounds, 0.18% hits; activation, % at 2 µM; Thyrotropin-releasing hormone receptor (Homo sapiens), P34981; AID 493084, 2011; TRHR cells, calcium flux fluo-8, FDSS agonist mode; note: 0% is about no effect
#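 Agonist-mode FDSS calcium read (Ex 480/Em 530, 1 s cycles) in 1536-well TRHR cells with fluo-8 dye, after 10-cycle baseline and 23 nL compound addition; TRH at EC20 (10 nM final) added afterwards for the enhancer phase.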
# D1 agonist – Allosteric Agonists of the Human D1 Dopamine Receptor: qHTS; activation, % at 2 µM; 360,000 compounds, 1% hits; AID 504660, 2011; D(1A) dopamine receptor (Homo sapiens), P21728; HEK293 T-REx D1 cells, calcium flux, agonist mode; note: 0% is about no effect
#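 Inducible HEK293 T-REx D1 cells, force-coupled to calcium signalling, were plated at 4000 cells/well with tetracycline and held overnight at 30 C. After no-wash calcium dye loading, compound-evoked calcium rise over 180 s flagged agonists.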
# TRHR enhancer – qHTS for Small Molecule Agonists and Allosteric Enhancers of Human TRH Receptor: Primary Screen for Enhancers; AID 493056, 2011; enhancement, % at 2 µM; 360,000 compounds, 0.66% hits; TRHR cells, fluo-8 calcium fluorescence, EC20 TRH enhancement; in the data active = enhancement above about 30%; note: 0% is about no effect
#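 TRHR-expressing cells loaded with fluo-8 calcium dye were read kinetically (ex 480/em 530) during compound addition, then stimulated with an EC20 of TRH (10 nM final). Enhancement of the Gq-mediated intracellular calcium response was scored.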
# Numbers without * were called inactive; / = not tested or not shown; ! = not active in a repeat. Cut-off read from the data, not from the text of the source, unless noted: active = activation above about 30%; inactive = the rest.
SMILES,D1 PAM,D1 antag,TRHR agonist,D1 agonist,TRHR enhancer
O=C(COC(=O)CNC(=O)c1ccccc1)NC1CCCC1,-2.3,4.9,-0.4,0.2,8.7
COc1ccc(S(=O)(=O)c2c(Nc3ccccc3F)sc(C(=O)c3cccc(OC)c3)c2N)cc1,-1.2,-0.1,5.2,80.0*,-4.2
Cc1ccc(NC(=S)NCc2ccc3c(c2)OCO3)cc1C,6.4,-0.3,1.3,8.8,-5.4
CC(=O)c1ccc(N2CCN(C(=O)c3ccc(C(=O)c4ccccc4)cc3)CC2)cc1,-5.3,-20.2,-0.7,0.7,-10.4
Cc1ccc(OCCNC(=O)C2CCCCC2)cc1,1.6,10.0,-0.9,0.0,6.7
COc1ccc2c(c1)CC(C(=O)NCCCN1CCN(c3cccc(Cl)c3)CC1)CO2 (centres undefined),-1.9,-6.2,0.2,21.5,-0.1
COc1cccc(S(=O)(=O)N2CCN(S(=O)(=O)c3ccc4c(c3)OCCO4)CC2)c1,-3.0,15.5,-2.3,1.8,-3.6
C=C(C)n1c(=O)n(Cc2ccccc2C)c2ccccc21,1.0,9.9,-0.5,93.1*,5.1
CC(C)(C)OC(=O)N[C@@H](Cc1ccccc1)c1nnc(S(=O)(=O)Cc2ccccc2)o1,-11.7,-47.5*,2.8,5.3,-12.3
COc1cccc(/C=N/Nc2nc(N3CCCC3)nc(N3CCCC3)n2)c1O,1.5,0.9,-0.5,0.8,-5.2
CCC1=NN2C(=N)/C(=C\c3ccc(SCc4ccco4)o3)C(=O)N=C2S1,-9.3,7.1,14.0,37.7*,-0.4
CCC12CN3CC(C)(CN(C1)C3c1ccccc1C)C2=O (centres undefined),-1.1,11.1,-0.4,2.9,-3.2
CS(=O)(=O)N1CCC(C(=O)Nc2cc(Cl)c(Cl)cc2Cl)CC1,0.9,-34.2*,-0.4,5.9,-12.2
Cc1cccc(N2CCn3c2nc2c3c(=O)n(C/C=C/c3ccccc3)c(=O)n2C)c1,-3.5,12.0,0.1,0.2,10.1
Cc1ccc(CSc2nc(=O)c3c(n2C)NC(=O)CC3c2ccc(OC(C)C)cc2)cc1 (centres undefined),-0.1,-26.6,6.6,46.0*,-3.6
CCCOC(=O)c1c(-c2ccccc2)nc(CC)c(C(=O)SCC)c1CCC,-1.4,-48.0*,0.0,-1.5,5.4
CCCNC(=S)NC1CC2CCC(C1)N2Cc1ccccc1 (centres undefined),-4.4,10.5,-0.1,1.7,0.2
COc1ccc(N(CC(=O)NCc2ccc(C)cc2)S(=O)(=O)c2c(C)[nH]c(=O)[nH]c2=O)cc1,-7.1,-34.6*!,6.1,-0.6,-7.4
COc1ccc(NC(=O)CCS(=O)(=O)c2cccc3nonc23)c(OC)c1,1.2,-45.3*,-0.4,0.1,-3.6
CCc1cc(=O)[nH]c(SCc2nc(-c3ccc(C(F)(F)F)cc3)no2)n1,-0.1,3.0,-0.2,7.2,-4.8
O=C(Nc1nc(-c2ccccn2)cs1)c1ccco1,-3.8,4.9,-0.5,2.1,0.6
CCc1ccc(CNc2nc3nc(C)c(Cc4ccccc4)c(=O)n3[nH]2)cc1,-0.7,-20.9,0.2,1.6,-2.6
CN(CC(=O)Nc1cccc(F)c1)C(=O)c1ccc2c(c1)CC(c1ccccc1)OC2=O (centres undefined),0.8,-7.5,-0.5,4.6,-2.2
O=C(NC(NNc1ccc([N+](=O)[O-])cc1)(C(F)(F)F)C(F)(F)F)c1ccccc1Cl,-3.1,-37.6*,-1.2,13.0,11.5
CC(NC(=O)C1CCC(CNS(=O)(=O)c2ccccc2)CC1)c1ccccc1 (centres undefined),-7.5,-40.6*,1.2,11.1,6.2
SMILES,D1 PAM,D1 antag,TRHR agonist,D1 agonist,TRHR enhancer
Cc1noc(NS(=O)(=O)c2ccc(NC(=O)COc3ccccc3Br)cc2)c1C,2.5,20.5,-1.0,-0.6,1.6
CC1c2[nH]c3ccccc3c2CCN1C(=O)Nc1ccccc1 (centres undefined),-5.2,-36.4*,0.9,13.3,-4.3
O=C(NCc1ccco1)c1ccccc1-c1nc(-c2ccc(F)cc2)no1,2.5,-45.4*,-0.3,-0.3,8.0
CCOC(=O)c1cccc(NC(=O)C(C)n2nc(C)c3c(C)n(-c4ccccc4)nc3c2=O)c1 (centres undefined),-0.9,4.5,0.3,0.1,3.0
COc1ccc(C)cc1Nc1n[n+](C)c(-c2c3ccccc3cc3ccccc23)s1,2.5,-20.6,0.0,3.4,0.2
COc1ccc(C)cc1N/C(N)=N/c1nc(C)cc(C)n1,-6.5,-74.5*,3.5,11.0,2.3
COc1ccc(CC(=O)Nc2cc(Cl)ccc2O)cc1,-4.5,-34.6*,-1.7,16.2,8.1
COc1cc(OC)c(NC(=O)Nc2cccc(OCc3cc(=O)n4ccccc4n3)c2)cc1Cl,-5.8,-40.0*,0.1,2.3,1.4
COc1ccccc1NC(=O)/C(C#N)=C/c1cccnc1,-6.3,-30.8*,0.2,-1.1,-5.3
Cc1ccsc1/C=C/c1n[nH]c(=O)c(C#N)c1C,0.0,-32.8*,0.4,-0.1,-5.6
CC(NC(=O)c1ccc(Br)o1)C1CC2CCC1C2 (centres undefined),0.9,2.0,-0.1,-0.8,0.7
Cc1cccc(C)c1NC(=O)COC(=O)c1c2c(nc3ccccc13)/C(=C\c1ccc3c(c1)OCO3)CCC2,-4.6,-33.5*,0.1,94.5*,5.8
O=C(COc1ccccc1[N+](=O)[O-])NCCCN1CCCC1=O,-0.5,1.3,2.7,1.6,1.5
CC1(c2ccc([N+](=O)[O-])cc2)Nc2ccccc2S1 (centres undefined),3.3,0.9,-0.2,0.3,31.1*
CCOc1ccccc1CNCc1ccc(F)cc1,0.1,-31.1*,0.9,4.0,-2.1
Cc1cc2c(cc1C)NC(c1c(C)n(C)n(-c3ccccc3)c1=O)C1=C(CC(C)(C)CC1=O)N2 (centres undefined),-3.9,9.1,42.9*,81.4*,0.6
COc1ccc(S(=O)(=O)N(CC(=O)NCCc2ccccc2)c2ccc(Cl)cc2)cc1,-2.6,-20.5,-1.4,40.4*,3.8
Cc1ccc(NC(=O)Cn2cc(C(=O)c3ccco3)c3ccccc32)c(C)c1,0.0,-12.1,1.2,7.1,-15.3
CC1CCN(C(=O)c2cc(-c3ccc4c(c3)OCO4)on2)CC1,5.7,-33.2*,-1.9,2.8,6.0
O=C(CSCc1cccc(Br)c1)N=Nc1c(O)[nH]c2ccccc12,-1.1,-2.1,0.7,0.9,-3.1
Cc1cc(=O)n(Cc2ccc(F)cc2Cl)c2c1c(C)nn2-c1ccccc1,-0.4,-7.8,0.2,3.7,-1.7
Cc1ccsc1C(=O)NNC(=O)c1cccc(S(=O)(=O)N2CCCC2)c1,/,3.5,-0.2,11.1,3.9
Cc1ccc(C(=O)NCC(=O)OCC(=O)c2ccc(C)c([N+](=O)[O-])c2)cc1,-24.0,-45.9*,-1.6,1.2,-6.2
